# Laboratory results published in PubChem BioAssay (NCATS).
# Where “and” joins values, the source holds several entries; their conditions need not be identical. Equal values may be shown once. Records with an inconclusive call do not appear. Entries that show only a call come without a potency. Values without a mark were called inactive. Calls of active or inactive are those of the source. Calls follow the shape of the dose curve; as a rule, active = well fitted curve in the direction sought with a large enough effect; inconclusive = small, poorly fitted or top-dose-only effect, or another doubt; inactive = no such curve, though single readings can be large; an effect the other way counts as inactive or inconclusive.
# How the values were obtained:
# CRL-7250 = normal cell line; assay: Cytotoxic Profiling of Annotated Libraries Using Quantitative High-Throughput Screening (AID 1296008); details: Five cell lines viability, CellTiter-Glo ATP luminescence, 48-72 h; max response: hits give low values; also: nearly all actives have a fitted effect of over 60% in size
# In short: (§1)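 Cytotoxicity was measured as CellTiter-Glo ATP luminescence, read after 10 min at room temperature. Compound treatment of the cells lasted 48 or 72 hr at 37 degrees Celsius in a qHTS format.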
# HEK293 = assay: as above; details: Five cell lines viability, CellTiter-Glo ATP luminescence, 48-72 h; max response: hits give low values
# In short: as §1
# HaCat = assay: as above; details: Five cell lines viability, CellTiter-Glo ATP luminescence, 48-72 h; max response: hits give low values
# In short: as §1
# KB-3-1 = assay: as above; details: Five cell lines viability, CellTiter-Glo ATP luminescence, 48-72 h; max response: hits give low values
# In short: as §1
# MCC-13 = assay: qHTS assay to identify novel small-molecules to repurpose for Merkel cell carcinoma treatment (AID 1296009); details: MCC and control cell lines, CellTiter-Glo viability, 72 h; series mostly up to 46 µM; also: nearly all actives have a fitted effect of over 60% in size
# In short: (§2)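 Cell viability measured by CellTiter-Glo following 72 hr compound treatment at 37 degree celsius, with NPC and MIPE libraries tested in 8- and 11-point concentration series.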
# MCC-26 = assay: as above; details: MCC and control cell lines, CellTiter-Glo viability, 72 h; series mostly up to 46 µM
# In short: as §2
# NIH3T3 [1] = assay: Cytotoxic Profiling of Annotated Libraries Using Quantitative High-Throughput Screening (AID 1296008); details: Five cell lines viability, CellTiter-Glo ATP luminescence, 48-72 h; max response: hits give low values; also: nearly all actives have a fitted effect of over 60% in size
# In short: as §1
# MKL-1 = assay: qHTS assay to identify novel small-molecules to repurpose for Merkel cell carcinoma treatment (AID 1296009); details: MCC and control cell lines, CellTiter-Glo viability, 72 h; series mostly up to 46 µM; also: nearly all actives have a fitted effect of over 60% in size
# In short: as §2
# MKL-2 = assay: as above; details: MCC and control cell lines, CellTiter-Glo viability, 72 h; series mostly up to 46 µM
# In short: as §2
# UISO = assay: as above; details: MCC and control cell lines, CellTiter-Glo viability, 72 h; series mostly up to 46 µM
# In short: as §2
# WaGa = assay: as above; details: MCC and control cell lines, CellTiter-Glo viability, 72 h; series mostly up to 46 µM
# In short: as §2
# NIH3T3 [2] = assay: as above; details: MCC and control cell lines, CellTiter-Glo viability, 72 h; series mostly up to 44.8 µM
# In short: as §2
# CASKI = assay: Primary qHTS to identify gynecologic anti-cancer compounds using libraries of approved drugs and bioactive compounds (AID 1345084); details: Gynecologic cancer cell panel viability, ATPlite luminescence, 48 h; series mostly up to 57.5 µM; also: nearly all actives have a fitted effect of over 55% in size
# In short: (§3)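 Measured: luminescence after ATPlite addition (15 min, RT). Exposure: 48 h, 37 C, 5% CO2.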
# Hek293T = assay: as above; details: Gynecologic cancer cell panel viability, ATPlite luminescence, 48 h, control line for the selectivity index; series mostly up to 57.5 µM
# In short: as §3
# C33A = assay: as above; details: Gynecologic cancer cell panel viability, ATPlite luminescence, 48 h; series mostly up to 57.5 µM
# In short: as §3
# CAOV3 = assay: as above; details: Gynecologic cancer cell panel viability, ATPlite luminescence, 48 h; series mostly up to 57.5 µM
# In short: as §3
# HeLa = assay: as above; details: Gynecologic cancer cell panel viability, ATPlite luminescence, 48 h; series mostly up to 57.5 µM
# In short: as §3
# Potency is read from the fitted curve at half-maximal effect.
compound,measurement,setting,value
COc1ccc(CCN(C)CCCOc2ccc(S(=O)(=O)c3[nH]c4ccccc4c3C(C)C)cc2)cc1OC,outcome,CRL-7250,inactive
same,max response,HEK293,-1.95%
same,max response,HaCat,-8.82%
same,max response,KB-3-1,5.18%
same,Potency,MCC-13,inactive
same,Potency,MCC-26,inactive
CC(C)C[C@@H](N)[C@H](O)C(=O)N[C@H](C(=O)N[C@H](C(=O)N[C@@H](CC(=O)O)C(=O)O)C(C)C)C(C)C,max response,CRL-7250,3.99%
same,max response,HEK293,3.01%
same,max response,HaCat,1.98%
same,max response,KB-3-1,4.23%
same,max response,NIH3T3 [1],1.99%
same,Potency,MCC-13,inactive
same,Potency,MCC-26,inactive
same,Potency,MKL-1,inactive
same,Potency,MKL-2,inactive
same,Potency,UISO,inactive
same,Potency,WaGa,inactive
OC[C@H]1O[C@@H](O[C@H]2[C@@H](O)[C@@](O)(CO)O[C@@H]2CO)[C@H](O)[C@@H](O)[C@@H]1O,max response,CRL-7250,-0.0942%
same,max response,HEK293,-3.28%
same,max response,HaCat,1.22%
same,max response,KB-3-1,-0.101%
same,max response,NIH3T3 [1],2.52%
same,Potency,MCC-13,inactive
same,Potency,MCC-26,inactive
same,Potency,MKL-1,inactive
same,Potency,MKL-2,inactive
same,Potency,UISO,inactive
same,Potency,WaGa,inactive
CC(C)CN(C[C@@H](O)[C@H](Cc1ccccc1)NC(=O)O[C@H]1CO[C@H]2OCC[C@H]21)S(=O)(=O)c1ccc(N)cc1,max response,CRL-7250,-22%
same,max response,HEK293,-18.9%
same,max response,HaCat,-16.8%
same,outcome,KB-3-1,inactive
same,outcome,NIH3T3 [1],inactive
same,Potency,MCC-13,inactive
same,Potency,MCC-26,inactive
same,Potency,NIH3T3 [2],inactive
same,Potency,UISO,inactive
C[C@H]1COC2=C1C(=O)C(=O)c1c2ccc2c1CCCC2(C)C,max response,CRL-7250,-3.27%
same,max response,HEK293,-0.441%
same,max response,HaCat,3.37%
same,max response,KB-3-1,-1.52%
same,outcome,NIH3T3 [1],inactive
same,Potency,MCC-13,inactive
same,Potency,MCC-26,inactive
same,Potency,MKL-1,inactive
same,Potency,MKL-2,inactive
same,Potency,NIH3T3 [2],inactive
same,Potency,UISO,inactive
same,Potency,WaGa,inactive
Cc1nc(NC(=O)N2CCC[C@@H]2C(N)=O)sc1-c1csc(C(C)(C)C)n1,Potency,CRL-7250,1.32 µM (active)
same,Potency,HEK293,2.35 µM (active)
same,Potency,HaCat,1.87 µM (active)
same,Potency,KB-3-1,13.2 µM (active)
same,Potency,NIH3T3 [1],4.69 µM (active)
same,Potency,MCC-13,inactive
same,Potency,MKL-1,inactive
same,Potency,MKL-2,inactive
CC(NCCc1ccc(O)cc1)C(O)c1ccc(O)cc1 (configuration not stated),max response,CRL-7250,-0.502%
same,max response,HEK293,3.14%
same,max response,HaCat,-0.381%
same,max response,KB-3-1,-1.97%
same,outcome,NIH3T3 [1],inactive
same,Potency,MCC-13,inactive
same,Potency,MCC-26,inactive
same,Potency,MKL-1,inactive
same,Potency,MKL-2,inactive
same,Potency,NIH3T3 [2],inactive
same,Potency,UISO,inactive
same,Potency,WaGa,inactive
CC(C)=CCCC(C)=CCCC(C)=CCCC(C)=CCCC(C)=CCCC(C)=CCCC(C)=CCCC(C)=CCCC(C)=CCO,max response,CRL-7250,0.939%
same,max response,HEK293,-3.76%
same,max response,HaCat,1.51%
same,max response,KB-3-1,4.17%
same,max response,NIH3T3 [1],-3.52%
same,Potency,MCC-13,inactive
same,Potency,MCC-26,inactive
same,Potency,MKL-1,inactive
same,Potency,MKL-2,inactive
same,Potency,UISO,inactive
same,Potency,WaGa,inactive
CN1CCN2c3ncccc3Cc3ccccc3C2C1 (configuration not stated),max response,CRL-7250,-0.363%
same,max response,HEK293,-5%
same,max response,HaCat,-6.78%
same,max response,KB-3-1,-7.74% and 1.92%
same,outcome,NIH3T3 [1],inactive
same,Potency,MCC-13,inactive
same,Potency,MCC-26,inactive
same,Potency,MKL-1,inactive
same,Potency,MKL-2,inactive
same,Potency,NIH3T3 [2],inactive
same,Potency,UISO,inactive
same,Potency,WaGa,inactive
COc1cc(F)c(C(C)C)cc1-c1ccc(C(F)(F)F)cc1CN1C(=O)O[C@H](c2cc(C(F)(F)F)cc(C(F)(F)F)c2)[C@@H]1C,outcome,CRL-7250,inactive
same,max response,HEK293,0.948%
same,max response,HaCat,0.17%
same,max response,KB-3-1,-11.6%
same,max response,NIH3T3 [1],0.998%
same,Potency,MCC-13,inactive
same,Potency,MCC-26,inactive
same,Potency,MKL-1,inactive
same,Potency,MKL-2,inactive
same,Potency,UISO,inactive
same,Potency,WaGa,inactive
COc1cc(Cl)cn2c(-c3cccc(NC4CNC4)n3)cnc12,max response,CRL-7250,-2.6%
same,max response,HEK293,-13.3%
same,max response,HaCat,-3.22%
same,max response,KB-3-1,-0.178%
same,max response,NIH3T3 [1],4.3%
same,Potency,MCC-13,inactive
same,Potency,MCC-26,inactive
same,Potency,MKL-1,inactive
same,Potency,MKL-2,inactive
same,Potency,UISO,inactive
same,Potency,WaGa,inactive
Nc1ncnc2c1c(-c1cccc(OCc3ccccc3)c1)cn2C1CC(CN2CCC2)C1 (configuration not stated),outcome,CRL-7250,inactive
same,Potency,HEK293,26.4 µM (active) and 8.2 µM (active)
same,max response,HaCat,4.36%
same,Potency,KB-3-1,23.1 µM (active)
same,Potency,NIH3T3 [1],23.5 µM (active) and 4.61 µM (active)
same,Potency,MCC-13,inactive
same,Potency,MCC-26,inactive
same,Potency,MKL-1,inactive
same,Potency,MKL-2,inactive
same,Potency,WaGa,inactive
same,Potency,CASKI,28.2 µM (active)
same,Potency,Hek293T,14.1 µM (active)
FC(F)(F)c1ccc(C=Cc2nc(COc3ccc(CCCCn4ccnn4)cc3)co2)cc1,Potency,CRL-7250,0.0132 µM (active)
same,max response,HEK293,-116%
same,Potency,HaCat,7.43 µM (active)
same,max response,KB-3-1,-26.9%
same,max response,NIH3T3 [1],-14.8%
same,Potency,MCC-13,10.5 µM (active)
same,Potency,MKL-1,0.0235 µM (active)
same,Potency,UISO,0.0264 µM (active)
same,Potency,WaGa,0.0047 µM (active)
N#CC1(c2cccc(C(=O)Nc3cc(Oc4ccc5nc(NC(=O)C6CC6)sc5n4)ccc3F)c2Cl)CC1,Potency,CRL-7250,5.17 µM (active)
same,Potency,HEK293,13.2 µM (active) and 6.51 µM (active)
same,Potency,HaCat,26.4 µM (active) and 20.6 µM (active)
same,max response,KB-3-1,-20.5% and -13.3%
same,Potency,NIH3T3 [1],3.32 µM (active) and 3.26 µM (active)
same,Potency,MCC-13,16.6 µM (active)
same,Potency,MCC-26,11.8 µM (active)
same,Potency,MKL-1,inactive
same,Potency,MKL-2,inactive
same,Potency,C33A,inactive
same,Potency,CAOV3,11.2 µM (active)
same,Potency,HeLa,inactive
